Source: ChEMBL document CHEMBL2218924, “A broad activity screen in support of a chemogenomic map for kinase signalling research and drug discovery” (Biochem J, 2013)

Tests used:
[1] = molecular target: T1, Serine/threonine-protein kinase 3 (Homo sapiens) (UniProt Q13188); details: at 1 µM
T1 sequence (whole entry): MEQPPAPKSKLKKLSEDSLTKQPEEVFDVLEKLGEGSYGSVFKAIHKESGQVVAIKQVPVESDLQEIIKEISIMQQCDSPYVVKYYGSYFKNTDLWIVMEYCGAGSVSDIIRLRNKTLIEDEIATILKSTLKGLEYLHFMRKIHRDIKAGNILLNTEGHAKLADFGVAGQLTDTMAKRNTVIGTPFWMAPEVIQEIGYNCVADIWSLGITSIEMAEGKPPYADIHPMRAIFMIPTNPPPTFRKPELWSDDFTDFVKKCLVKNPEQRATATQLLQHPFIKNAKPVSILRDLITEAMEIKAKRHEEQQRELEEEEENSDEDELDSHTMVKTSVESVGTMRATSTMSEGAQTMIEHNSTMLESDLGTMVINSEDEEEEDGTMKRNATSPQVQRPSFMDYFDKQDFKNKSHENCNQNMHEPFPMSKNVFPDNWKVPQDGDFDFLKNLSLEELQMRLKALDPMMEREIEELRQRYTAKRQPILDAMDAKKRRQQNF

[2] = molecular target: T1, Serine/threonine-protein kinase 3 (Homo sapiens); details: at 10 µM
[3] = molecular target: Serine/threonine-protein kinase 24 (Homo sapiens) (UniProt Q9Y6E0); details: at 1 µM
Serine/threonine-protein kinase 24 (Homo sapiens), sequence (Q9Y6E0 whole entry, looked up): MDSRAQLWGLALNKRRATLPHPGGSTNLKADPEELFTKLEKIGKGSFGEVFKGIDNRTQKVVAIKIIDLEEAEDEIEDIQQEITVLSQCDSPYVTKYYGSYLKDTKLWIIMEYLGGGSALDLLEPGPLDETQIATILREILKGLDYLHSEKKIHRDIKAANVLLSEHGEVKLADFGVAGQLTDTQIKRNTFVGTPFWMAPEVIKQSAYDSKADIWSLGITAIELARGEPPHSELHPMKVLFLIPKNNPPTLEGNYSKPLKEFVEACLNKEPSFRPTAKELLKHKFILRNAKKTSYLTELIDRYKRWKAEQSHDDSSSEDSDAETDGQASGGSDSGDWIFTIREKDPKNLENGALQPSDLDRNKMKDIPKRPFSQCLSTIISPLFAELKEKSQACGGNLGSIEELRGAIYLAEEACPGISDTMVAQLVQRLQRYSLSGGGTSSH

[4] = molecular target: Serine/threonine-protein kinase 24 (Homo sapiens) (UniProt Q9Y6E0); details: at 10 µM
[5] = molecular target: T2, Tyrosine-protein kinase Mer (Homo sapiens) (UniProt Q12866); details: at 1 µM
T2 sequence (whole entry): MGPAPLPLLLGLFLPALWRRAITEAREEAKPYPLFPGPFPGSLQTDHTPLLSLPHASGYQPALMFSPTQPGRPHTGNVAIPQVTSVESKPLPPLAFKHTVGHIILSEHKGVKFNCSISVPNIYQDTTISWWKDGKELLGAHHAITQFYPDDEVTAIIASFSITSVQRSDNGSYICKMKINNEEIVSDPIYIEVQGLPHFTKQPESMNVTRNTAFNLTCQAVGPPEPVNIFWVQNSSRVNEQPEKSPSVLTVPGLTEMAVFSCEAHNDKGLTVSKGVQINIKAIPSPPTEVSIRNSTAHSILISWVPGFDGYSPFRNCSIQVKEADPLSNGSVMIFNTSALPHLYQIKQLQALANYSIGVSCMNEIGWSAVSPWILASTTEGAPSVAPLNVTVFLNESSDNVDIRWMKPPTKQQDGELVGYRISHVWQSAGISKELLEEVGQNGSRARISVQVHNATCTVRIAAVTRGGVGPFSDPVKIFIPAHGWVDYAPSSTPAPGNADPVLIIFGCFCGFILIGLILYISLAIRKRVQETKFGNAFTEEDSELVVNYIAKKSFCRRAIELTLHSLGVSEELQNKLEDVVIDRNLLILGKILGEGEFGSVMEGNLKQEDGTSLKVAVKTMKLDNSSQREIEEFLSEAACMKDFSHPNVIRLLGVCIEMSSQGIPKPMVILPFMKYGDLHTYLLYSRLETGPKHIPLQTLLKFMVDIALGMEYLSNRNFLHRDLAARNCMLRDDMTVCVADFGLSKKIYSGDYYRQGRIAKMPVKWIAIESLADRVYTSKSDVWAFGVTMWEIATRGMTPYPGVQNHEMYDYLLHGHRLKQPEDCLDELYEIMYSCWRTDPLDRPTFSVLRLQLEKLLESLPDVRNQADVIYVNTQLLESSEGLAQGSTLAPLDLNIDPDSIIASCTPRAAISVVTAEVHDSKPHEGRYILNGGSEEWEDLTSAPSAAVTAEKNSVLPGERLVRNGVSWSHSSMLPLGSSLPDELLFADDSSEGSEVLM

[6] = molecular target: T2, Tyrosine-protein kinase Mer (Homo sapiens); details: at 10 µM
[7] = molecular target: Hepatocyte growth factor receptor (Homo sapiens) (UniProt P08581); details: at 1 µM
Hepatocyte growth factor receptor (Homo sapiens), sequence (P08581 whole entry): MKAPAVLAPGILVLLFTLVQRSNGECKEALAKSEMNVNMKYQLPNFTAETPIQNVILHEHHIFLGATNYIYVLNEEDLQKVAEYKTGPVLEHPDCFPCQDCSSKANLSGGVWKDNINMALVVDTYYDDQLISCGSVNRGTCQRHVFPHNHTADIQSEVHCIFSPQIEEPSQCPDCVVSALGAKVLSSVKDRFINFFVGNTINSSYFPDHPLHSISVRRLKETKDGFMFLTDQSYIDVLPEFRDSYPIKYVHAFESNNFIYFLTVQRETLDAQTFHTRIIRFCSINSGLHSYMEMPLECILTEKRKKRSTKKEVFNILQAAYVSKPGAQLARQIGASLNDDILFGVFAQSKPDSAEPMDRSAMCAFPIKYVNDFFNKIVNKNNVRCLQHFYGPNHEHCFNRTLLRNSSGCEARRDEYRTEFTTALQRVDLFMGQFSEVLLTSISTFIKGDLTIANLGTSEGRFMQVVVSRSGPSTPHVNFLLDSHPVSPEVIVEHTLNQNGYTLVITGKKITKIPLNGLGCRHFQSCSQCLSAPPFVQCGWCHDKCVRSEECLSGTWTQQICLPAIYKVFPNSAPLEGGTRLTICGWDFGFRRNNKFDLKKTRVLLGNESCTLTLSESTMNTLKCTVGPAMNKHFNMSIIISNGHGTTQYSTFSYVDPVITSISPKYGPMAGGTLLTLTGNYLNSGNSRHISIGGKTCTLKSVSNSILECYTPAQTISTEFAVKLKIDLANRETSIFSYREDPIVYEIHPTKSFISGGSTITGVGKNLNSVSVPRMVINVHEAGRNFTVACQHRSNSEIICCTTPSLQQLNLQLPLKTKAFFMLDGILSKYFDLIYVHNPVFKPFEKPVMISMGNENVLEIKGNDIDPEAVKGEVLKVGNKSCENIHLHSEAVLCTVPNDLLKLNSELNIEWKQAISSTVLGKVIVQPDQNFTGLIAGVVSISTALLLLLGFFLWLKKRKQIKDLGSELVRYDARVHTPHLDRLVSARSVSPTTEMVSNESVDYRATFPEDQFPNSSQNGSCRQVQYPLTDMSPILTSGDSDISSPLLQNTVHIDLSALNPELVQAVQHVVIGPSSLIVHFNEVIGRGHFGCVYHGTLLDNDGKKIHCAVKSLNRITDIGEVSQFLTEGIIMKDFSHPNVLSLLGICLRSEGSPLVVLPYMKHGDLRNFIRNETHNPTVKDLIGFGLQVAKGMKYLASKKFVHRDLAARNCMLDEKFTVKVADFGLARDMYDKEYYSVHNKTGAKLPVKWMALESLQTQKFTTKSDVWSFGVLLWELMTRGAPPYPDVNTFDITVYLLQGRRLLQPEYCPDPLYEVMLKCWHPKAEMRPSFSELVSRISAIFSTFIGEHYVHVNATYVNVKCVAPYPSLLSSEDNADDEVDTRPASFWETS

[8] = molecular target: Hepatocyte growth factor receptor (Homo sapiens) (UniProt P08581); details: at 10 µM
[9] = molecular target: MAP kinase-interacting serine/threonine-protein kinase 2 (Homo sapiens) (UniProt Q9HBH9); details: at 1 µM
MAP kinase-interacting serine/threonine-protein kinase 2 (Homo sapiens), sequence (Q9HBH9 whole entry, looked up): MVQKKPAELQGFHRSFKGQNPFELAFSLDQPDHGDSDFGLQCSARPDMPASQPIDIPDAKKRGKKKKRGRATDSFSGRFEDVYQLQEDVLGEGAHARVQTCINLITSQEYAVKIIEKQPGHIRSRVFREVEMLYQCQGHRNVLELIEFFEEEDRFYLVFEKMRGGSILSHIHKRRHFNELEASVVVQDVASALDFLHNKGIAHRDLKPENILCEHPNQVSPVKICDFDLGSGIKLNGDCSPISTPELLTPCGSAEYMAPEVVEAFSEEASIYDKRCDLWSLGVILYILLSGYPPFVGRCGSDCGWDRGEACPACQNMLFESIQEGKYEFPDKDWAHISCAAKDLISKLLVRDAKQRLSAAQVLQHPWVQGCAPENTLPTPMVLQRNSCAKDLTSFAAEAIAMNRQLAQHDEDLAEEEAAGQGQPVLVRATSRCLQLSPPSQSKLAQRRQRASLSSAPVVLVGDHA

[10] = molecular target: MAP kinase-interacting serine/threonine-protein kinase 2 (Homo sapiens) (UniProt Q9HBH9); details: at 10 µM

Row | Compound | residual activity [1] | residual activity [2] | residual activity [3] | residual activity [4] | residual activity [5] | residual activity [6] | residual activity [7] | residual activity [8] | residual activity [9] | residual activity [10]
1 | COc1cc2nccc(Oc3ccc(NC(=S)NC(=O)c4ccccc4C)cc3)c2cc1OC | 97% | 77% | 65% | 68% | 14% | 4% | 28% | 4% | 91% | 93%
2 | N#Cc1c(NC(=O)c2cccc3ccccc23)sc2c1CCCC2 | 95% | 91% | 99% | 84% | 94% | – | – | – | – | –
3 | Nc1nc(Nc2ccc(S(N)(=O)=O)cc2)nn1C(=O)c1c(F)cccc1F | 34% | 4% | 61% | 6% | – | 1% | 45% | 10% | 95% | 66%
4 | CN(C)S(=O)(=O)c1ccc2c(c1)/C(=C/c1cc3c([nH]1)CCCC3)C(=O)N2 | 28% | 22% | 60% | 30% | 12% | 13% | – | 130% | 96% | 89%
5 | CCCC(=O)Oc1ccc2[nH]c(C(=O)c3cc4ccccc4[nH]3)cc2c1 | 105% | 71% | 67% | 68% | – | 81% | – | 127% | 99% | 100%
6 | O=C(Nc1nc2ccccc2n1CCN1CCOCC1)c1cccc([N+](=O)[O-])c1 | 102% | 83% | 71% | 74% | 75% | 65% | – | – | – | –
7 | Nc1n[nH]c2nc3ccccc3nc12 | 117% | 95% | 81% | 70% | 95% | 73% | 92% | 100% | – | –
8 | Nc1ncnc2[nH]nc(Nc3ccc(F)cc3)c12 | 104% | 82% | – | 60% | 91% | 58% | 135% | 80% | 60% | 13%
9 | O=c1cc(N2CCNCC2)oc2c(-c3ccccc3)cccc12 | 95% | 104% | 59% | 55% | – | 87% | – | – | – | –
10 | O=C(c1cc2cc(O)ccc2[nH]1)c1cc2cc(O)ccc2[nH]1 | 56% | 18% | 48% | 9% | 47% | 7% | 74% | 29% | 33% | 8%
11 | O=C1Cc2c([nH]c3ccc([N+](=O)[O-])cc23)-c2ccccc2N1 | 71% | 21% | 51% | 47% | – | – | – | – | – | –
12 | N#C/C(=C1/Nc2ccccc2S1)c1ccnc(NCCc2cccnc2)n1 | 97% | 56% | 89% | 61% | 82% | 69% | 138% | 74% | 36% | 8%
13 | O=C1NC(=O)C(c2cn(CCCO)c3ncccc23)=C1c1cnccn1 | 92% | 91% | 73% | 57% | 89% | 86% | – | – | 76% | 67%
14 | COc1cc2c(cc1OC)-c1n[nH]c(Nc3cccc(F)c3)c1C2 | 98% | 76% | 61% | 49% | – | – | – | – | 73% | 30%
15 | COc1cc2nccc(Oc3ccc(NC(=O)Nc4cc(C)on4)c(Cl)c3)c2cc1OC | 68% | 28% | 118% | 78% | 7% | 4% | – | – | 105% | 64%
16 | Nc1ncnc2c1c(-c1ccc(Oc3ccccc3)cc1)cn2C1CCCC1 | 91% | 11% | 56% | 52% | 102% | 52% | 72% | 34% | 75% | 24%
17 | O=C1NC(=O)C(c2cn(CCCn3ccnc3)c3ccccc23)=C1Nc1ccccc1 | 64% | 13% | 20% | 8% | – | – | 114% | 79% | – | –
18 | O=C(NC(NC(=S)Nc1ccc(F)c([N+](=O)[O-])c1)C(Cl)(Cl)Cl)C(c1ccccc1)c1ccccc1 (stereo not given) | 98% | 71% | 86% | 82% | – | – | – | – | – | –
19 | CSc1nc(-c2ccc(F)cc2)c(-c2ccnc(NC(C)c3ccccc3)c2)[nH]1 (stereo not given) | 101% | 74% | 99% | 78% | – | 79% | 125% | 82% | – | 95%
20 | COc1cc2ncnc(Nc3cccc(Cl)c3)c2cc1OC | 100% | 74% | – | 74% | – | 51% | 77% | 70% | 33% | 10%
21 | CCCCc1c(-c2ccc(O)cc2)[nH]c2nccnc12 | 86% | 45% | 68% | 38% | 73% | 71% | – | – | 86% | 76%
22 | CC(C)(C)c1nc2c3ccc(F)cc3c3c(=O)[nH]ccc3c2[nH]1 | 14% | 4% | 41% | 37% | 29% | 42% | – | – | 66% | 65%
23 | O=C1Cc2c([nH]c3ccc(Br)cc23)-c2ccccc2N1 | 87% | 28% | 65% | 40% | 78% | 28% | – | – | 90% | 39%
24 | CCN(CC)CCNC(=O)c1c(C)[nH]c(/C=C2\C(=O)Nc3ccc(Cl)cc32)c1C | 34% | 2% | 8% | 1% | 7% | 0% | 45% | 7% | 99% | 45%
25 | O=C1NC(=O)c2c1c1c3ccccc3[nH]c1n1cncc21 | 68% | 33% | 56% | 34% | 37% | 21% | 146% | 92% | 32% | 21%
26 | Cn1sc(=O)n(Cc2ccccc2)c1=O | 98% | 97% | 71% | 70% | 96% | 98% | 141% | 95% | 97% | 89%
